Compound activity deposited in PubChem by National Center for Advancing Translational Sciences (NCATS).
KB-3-1 cytotox = KB-3-1 parental cell cytotoxicity. KB-3-1 viability, CellTiter-Glo ATP luminescence, 72 h. Potency, µM (top dose mostly 46.1 µM), actives largely listed as cytotoxic. actives 1.4% (n = 400,000); also: nearly all actives have a fitted effect of over 60% in size
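Screening of KB-3-1 cells (DMEM, 10% FBS, phenol-red free) ran from lowest to highest compound concentration; after 72 h at 37 °C viability was read luminescently and curves fitted.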
SW480 rerep = induces DNA re-replication in SW480 colon adenocarcinoma cells; SW480 DNA re-replication, Hoechst DNA content imaging, 48 h; Potency, µM (titrated, usually from 46.1 µM), most hits filed as activators; actives 1.8% (n = 340,000); also: nearly all actives have a fitted effect of over 55% in size
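Cells (250 per well) received 23 nL compound or DMSO by pin tool and were kept 48 hr at 37 C, 5% CO2. Nuclei were then stained with Hoechst for 40 min and scanned for DNA content.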
HT1080 IDH1KD tx = toxicity to HT-1080 IDH1 knockdown cells (counter line) | HT-1080 IDH1 knockdown viability, ATP luminescence, 48 h | Potency, µM (series often up to 46.1 µM), usual class: cytotoxic | actives 2% (n = 360,000) | AID 686971
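CellTiter-Glo luminescence after 48 h compound exposure at 37 degrees C of IDH1-knockdown HT-1080 cells in 5% FBS RPMI. %Activity scaled between DMSO wells and cell-free media wells, with curves fitted and assigned curve classes.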
MCF10A rereplic = induces DNA re-replication in MCF 10a normal breast cells; actives 2.9% (n = 350,000); MCF 10A DNA re-replication, Hoechst nuclear intensity, 48 h; AID 624296; Potency, µM (titrated, usually from 46.1 µM), actives largely listed as activators; also: nearly all actives have a fitted effect of over 50% in size
KB-V1 MDR tox = KB-V1 MDR subline cytotoxicity; KB-V1 MDR cells viability, CellTiter-Glo, 72 h; AID 1347076; Potency, µM (series often up to 46.1 µM), usual class: cytotoxic; actives 3.4% (n = 400,000); also: nearly all actives have a fitted effect of over 60% in size
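KB-V1, DMEM (no phenol red) + 10% FBS; cpd pin-transferred, titration series; 72 h, 37 degrees C; CellTiter-Glo, luminescence. Data normalized, curve-fit.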
HT1080-NT tox = kills 2HG-producing HT-1080-NT fibrosarcoma cells | HT-1080-NT fibrosarcoma viability, CellTiter-Glo ATP luminescence, 48 h | Potency, µM (highest dose often 46.1 µM), hits mostly cytotoxic | actives 1.6% (n = 360,000);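 also: NT is the 2HG producing partner of a matched IDH1 knockdown line; nearly all actives have a fitted effect of over 55% in size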
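Viability by CellTiter-Glo luminescence after 48 h compound exposure at 37C of HT-1080-NT cells (750/well, RPMI, 5% FBS). % activity scaled between DMSO wells and medium-only wells, then curve-fitted and categorized by curve class.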
Numbers stand for hits; – = inactive; ? = inconclusive; · = no result shown; ! = repeats disagree. Only some compounds are listed: those with a hit (about 7.9% of all), similar ones and a draw of the others. Calls follow the shape of the dose curve; as a rule, active = well fitted curve in the direction sought with a large enough effect; inconclusive = small, poorly fitted or top-dose-only effect, or another doubt; inactive = no such curve, though single readings can be large; an effect the other way counts as inactive or inconclusive.

SMILES	KB-3-1 cytotox	SW480 rerep	HT1080 IDH1KD tx	MCF10A rereplic	KB-V1 MDR tox	HT1080-NT tox
Cc1occc1-c1nnc(SC(C)C(=O)Nc2ccccc2F)o1 (stereo not given)	?	–	?	–	10µM	?
CC1=C(C(=O)N2CCCCCC2)CC(CC(=O)NC(c2ccccc2)c2ccccc2)C(=O)N1CCC1=CCCCC1 (stereo not given)	?	·	?	·	16µM	?
Oc1ccc(Br)cc1C1C=C(c2ccc3c(c2)OCO3)NC(c2ccc(Br)cc2)N1 (stereo not given)	–	·	·	·	–	·
O=C(CCCN1C(=O)NC2(CCCC2)C1=O)Nc1ccc(Cl)c(S(=O)(=O)N2CCOCC2)c1	–	?	–	–	?	–
CCOC(=O)c1oc2ccc(S(=O)(=O)N3CCC(C)CC3)cc2c1C	–	–	–	–	16µM	–
COc1ccccc1NC(=O)Nc1ccc2c(c1)CCC2	–	–	–	–	–	–
O=c1cc[nH]c(=S)[nH]1	·	–	·	–	·	·
COc1ccc(-c2nc(SC(C)C(=O)Nc3ccc(NC(C)=O)cc3)n[nH]2)cc1 (stereo not given)	–	–	–	–	–	–
CCCc1nc2sc3c(SCC(=O)NCc4ccco4)ncnc3c2c2c1CCC2	?	15µM	–	9.2µM	12µM	–
Cc1ccc2c(n1)sc1c(-c3ccc(Br)cc3)c(C#N)c(N)nc12	–	2.31µM	–	?	–	–
CC(=O)Nc1ccc(NC(=O)Cn2cnc3c(cnn3C(C)(C)C)c2=O)cc1	–	–	–	?	–	–
COc1ccc(C(=O)Nc2nc3ccccc3[nH]2)cc1OC	–	–	?	–	–	–
COc1ccc(/C=C/C(=O)Nc2cc(C(F)(F)F)ccc2Cl)cc1OC	–	–	–	–	20.6µM	–
COc1cccc(NC2=Nc3cccc4cccc2c34)c1	–	–	–	–	13µM	–
O=C(CN(C(=O)CNC(=O)c1ccco1)c1cccc(F)c1)NC1CCCCC1	–	–	–	–	–	–
Brc1ccccc1/C=N/Nc1ccc2ccccc2n1	–	–	–	16µM	–	?
O=C(O)c1cn(-c2ccccc2)nc1-c1ccc(F)cc1	–	–	–	13µM	–	–
COC(=O)C/C=C/N(Cc1ccccc1OC)S(=O)(=O)CCl	–	–	–	–	–	–
O=C(CSc1nc(-c2ccccc2)c(-c2ccccc2)o1)N1CCOCC1	?	–	–	16µM	?	–
Cc1ccc(C)c(N2CCN(C(=O)Cn3c(-c4cccs4)cc4ccccc43)CC2)c1	–	·	·	·	–	·
CCCCOc1ccc(Nc2cc(Cl)ccc2C(=O)O)cn1	–	–	–	16.4µM	–	–
CCOCCn1ccc2c(OCC(=O)Nc3cccc([N+](=O)[O-])c3)cccc2c1=O	–	·	·	·	–	·
CC(=O)NCCc1nc2cc(NC(=O)c3ccccc3C)ccc2n1C	–	–	–	0.581µM	?	–
COc1ccc(C(CNC(=O)c2cc3c(s2)CCC(C)C3)N2CCOCC2)cc1 (stereo not given)	–	–	–	?	–	–
C=CS(=O)(=O)c1sc(Cl)c(N2CCOCC2)c1[N+](=O)[O-]	–	–	10µM	–	–	?
SMILES	KB-3-1 cytotox	SW480 rerep	HT1080 IDH1KD tx	MCF10A rereplic	KB-V1 MDR tox	HT1080-NT tox
Cc1ccc(S(=O)(=O)N2[C@H](CC(=O)OCc3ccccc3)OC[C@@H]2C(C)C)cc1	–	·	–	·	–	–
COc1ccc(S(=O)(=O)Nc2ccccc2C(N)=O)cc1OC	–	6.51µM	–	–	–	–
O=C(c1ccccc1)C(CCC(CN1CCOCC1)C(=O)c1ccccc1)CN1CCOCC1 (stereo not given)	5.8µM	?	8.2µM	4.6µM	5.8µM	10µM
O=C(c1ccc(Cl)cc1)N1CCN(c2ccc([N+](=O)[O-])c(NCc3cccnc3)c2)CC1	–	–	–	–	21µM	–
O=C(Cn1c(=O)n(Cc2ccco2)c(=O)c2sc3ccccc3c21)Nc1ccccc1C(F)(F)F	–	·	·	·	–	·
CCOC(=O)C1=C(C)N(c2ccc(OCC)cc2)C(=O)/C1=C\c1ccco1	–	–	?	16µM	–	–
CC(C)S(=O)(=O)N1CCN(c2nc(-c3cccs3)nc3ccccc23)CC1	·	·	–	·	·	–
COc1ccc(N=c2nc(-c3ccc(C)cc3)n(-c3ccccc3)s2)cc1	?	·	·	·	–	·
CCn1c2c(c(=O)n3ncc(C(=O)Nc4cccc(Cl)c4C)c13)CN(Cc1ccc(OC)cc1)CC2	–	·	·	·	–	·
Cc1ccc(NC(=O)CSc2ccccc2NC(=O)c2ccccc2)cc1Cl	–	–	?	20.6µM	?	–
CS(=O)(=O)n1c2ccccc2c(=O)n1-c1ccccc1CCl	–	·	–	·	–	–
COc1ccc(C(=O)Nc2cccc(S(=O)(=O)NC3=NCCC3)c2)cc1OC	–	–	–	–	–	–
Cc1ccc2nc(Cl)c(/C=N/NC(=O)CN3CCOCC3)cc2c1	–	–	–	–	–	–
Cc1ccc(C)c(NC(=O)CSc2nnc(-c3ccccc3)o2)c1	–	–	–	–	–	–
N#Cc1nc(/C=C/c2ccc(F)cc2)oc1N1CCN(c2ccccc2)CC1	–	·	·	·	–	·
CCOC(=O)C1CCC(CN(Cc2cccc(Br)c2)S(=O)(=O)c2ccc(C)cc2)CC1 (stereo not given)	–	·	·	·	–	·
COc1ccc(C2=C(N3CCN(c4cccc(C)c4C)CC3)c3ccccc3C2=O)cc1	–	·	·	·	–	·
COCCNC(=O)c1c(N)n(/N=C/c2cccs2)c2nc3ccccc3nc12	–	5.8µM	–	?	–	–
CC(C(=O)Nc1ccccc1-c1ccccc1)N1CCN(S(=O)(=O)c2ccccc2)CC1 (stereo not given)	–	–	–	?	2.9µM	–
Nc1cnn(C2OC(CO)C(O)C2O)c(=O)n1 (stereo not given)	2.31µM	–	–	–	4.11µM	–
CCc1ccccc1Nc1nn2c(=O)c3ccc(C(=O)NCc4ccccn4)cc3nc2s1	?	?	0.029µM	?	–	0.26µM
Cc1ccc(-c2csc(N(C)C(=O)c3c(C)nn(-c4ccccc4)c3Cl)n2)cc1	–	–	–	5.8µM	?	–
COC(=O)[C@]12CCCCC=C1N(Cc1cccc3ccccc13)C(=O)[C@H](CC(=O)NCc1cccs1)C2	?	·	?	·	16µM	?
COc1ccc(C2=NS(=O)(=O)N(C)C(C(=O)NCc3ccccn3)=C2)cc1OC	–	–	–	–	–	–
Clc1cc(Br)ccc1OCCCn1ccnc1	?	–	–	–	21µM	–
